Our source for the growth values is PubChem BioAssay (NCI).

About 83,000 compounds went through this panel and 20% of them were active in at least one assay; those are over-represented in the sample as a whole.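 Note: values are percent growth. 100 is the growth of untreated cells, values between 100 and 0 indicate rising inhibition; between -100 and 0 indicates cell death.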 A number with no mark means an inactive call. The source made the active and inactive calls. The calls were made as follows: active = growth percent below 10; inactive = the rest.

Test systems include HCT-15 colon; HT29 colon; SNB-75 CNS; SNB-19 CNS; U251 CNS; PC-3 prostate; SK-MEL-5 melanoma; UACC-62 melanoma; LOX IMVI melanoma; SK-MEL-28 melanoma; SK-MEL-2 melanoma; EKVX NSCLC; SN12C renal; UO-31 renal; TK-10 renal; ACHN renal; CAKI-1 renal; A498 renal; CCRF-CEM leukemia; MOLT-4 leukemia.
Holding throughout (experiment): NCI-60 one-dose screen, 48 h (100 = growth as untreated, 0 = no growth, -100 = all killed)
Details in all cases: 10 µM unless noted

`O=C(Nc1ccccc1)Oc1ccccc1-c1ccccc1`: the growth in the assay on HCT-15 colon is 102%; in the assay with HT29 colon, 96.5%; in the assay with SNB-75 CNS, 75.5%; with SNB-19 CNS it was 99.5%; in the assay on U251 CNS, 95.2%; in the assay on PC-3 prostate, 80.4%. Further, the growth with SK-MEL-5 melanoma is 97.9%; in the assay on UACC-62 melanoma, 93.2%; in the assay on LOX IMVI melanoma, 95.2%; in the assay on SK-MEL-28 melanoma, 107%; in the assay with SK-MEL-2 melanoma, 93.2%; in the assay with EKVX NSCLC, 96.5%. Besides, the growth is 98.5% in the assay on SN12C renal; 57.7% in the assay on UO-31 renal; 94.1% in the assay on TK-10 renal; 99.9% in the assay with ACHN renal; 88.2% in the assay with CAKI-1 renal; 75.3% in the assay on A498 renal. In addition, in the assay with CCRF-CEM leukemia, the growth is 95.8%.
On to `O=c1[nH]c2c(s1)CCCC2CN1CCCCC1` (configuration not stated), for which the growth is 107% in the assay with HCT-15 colon; 95.2% in the assay on HT29 colon; 83.8% in the assay with SNB-75 CNS; 110% in the assay on SNB-19 CNS; 102% in the assay on U251 CNS; 91.9% in the assay with PC-3 prostate. For the same compound, the growth is 99.8% with SK-MEL-5 melanoma; 113% in the assay with UACC-62 melanoma; 95.5% in the assay on LOX IMVI melanoma; 99.3% in the assay on SK-MEL-28 melanoma; 97.2% in the assay on SK-MEL-2 melanoma; 105% in the assay with EKVX NSCLC. In addition, the growth in the assay on SN12C renal is 103%; in the assay on UO-31 renal, 89.3%; with TK-10 renal, 93%; with ACHN renal, 97.6%; with CAKI-1 renal it was 99%; in the assay on A498 renal it was 95.8%. In the assay with CCRF-CEM leukemia, the growth was 109%.
As for `COc1ccc(C2CC(c3cccc(Nc4ccncc4)c3)=NN2c2ccc(Cl)cc2)cc1` (configuration not stated), the growth in the assay on HCT-15 colon was -53.3% (active); with HT29 colon, -20.2% (active); in the assay on SNB-75 CNS it was 54.9%; in the assay with SNB-19 CNS, 90.4%; in the assay on U251 CNS, -40% (active); in the assay on PC-3 prostate, 30.9%. Also, the growth in the assay with SK-MEL-5 melanoma was 61.3%; in the assay on UACC-62 melanoma, 97%; with LOX IMVI melanoma, -80.5% (active); in the assay with SK-MEL-28 melanoma, -80.7% (active); in the assay with SK-MEL-2 melanoma, 80.4%; with EKVX NSCLC, 83.8%. The growth with SN12C renal was 63.7%; in the assay on UO-31 renal, 47.6%; in the assay with TK-10 renal it was 59.1%; with ACHN renal, 46.7%; in the assay with CAKI-1 renal, 24.5%; in the assay with A498 renal, 70.1%. Also, the growth is 4.44% (active) in the assay on CCRF-CEM leukemia and -7.16% (active) in the assay with MOLT-4 leukemia.
On to `O=C(O)c1ccc[n+](CC(=O)N2CCN(c3cc4c(cc3F)c(=O)c(C(=O)O)cn4C3CC3)CC2)c1`, for which the growth with HCT-15 colon was 73.4%; with HT29 colon it was 92.9%; in the assay on SNB-75 CNS, 79.4%; with SNB-19 CNS, 87.1%; with U251 CNS it was 74.7%; in the assay with PC-3 prostate it was 87.3%. In addition, the growth with SK-MEL-5 melanoma is 91.7%; with UACC-62 melanoma, 48.9%; in the assay with LOX IMVI melanoma, 30.2%; with SK-MEL-28 melanoma it was 60.4%; in the assay with SK-MEL-2 melanoma, 86.1%; in the assay on EKVX NSCLC it was 107%. For the same compound, the growth is 29.4% in the assay with SN12C renal; 71.8% in the assay on UO-31 renal; 112% in the assay on TK-10 renal; 72.8% in the assay with ACHN renal; 92.8% with CAKI-1 renal; 98% in the assay on A498 renal. Also, the growth with CCRF-CEM leukemia was -25.6% (active); in the assay on MOLT-4 leukemia it was 12.6%.
For the compound `O=C(N/N=C/c1ccc(F)cc1)c1ccccc1Nc1cccc(C(F)(F)F)c1`, the growth in the assay with HCT-15 colon was 85.6%; with HT29 colon, 118%; in the assay with SNB-75 CNS it was 99.5%; in the assay on SNB-19 CNS, 90.2%; in the assay on U251 CNS it was 100%; in the assay on PC-3 prostate it was 96.2%. In addition, the growth with SK-MEL-5 melanoma was 109%; in the assay with UACC-62 melanoma, 101%; with LOX IMVI melanoma, 86.6%; in the assay on SK-MEL-28 melanoma it was 91.2%; with SK-MEL-2 melanoma it was 114%; in the assay on EKVX NSCLC, 102%. Besides, the growth in the assay on SN12C renal was 102%; with UO-31 renal, 94.1%; in the assay on TK-10 renal, 130%; with ACHN renal it was 102%; in the assay with CAKI-1 renal, 112%; with A498 renal, 70.8%. In addition, the values for the growth with CCRF-CEM leukemia and in the assay with MOLT-4 leukemia were 6.32% (active) and 7.44% (active), respectively.
`CCN(CCNc1cc(OC)cc2cccnc12)CCc1ccccc1`: the growth in the assay on HCT-15 colon is 73.1%; in the assay with HT29 colon, 70%; in the assay on SNB-75 CNS it was 83.7%; in the assay on SNB-19 CNS, 98.1%; in the assay with U251 CNS it was 101%; in the assay on PC-3 prostate, 87.5%. Also, the growth in the assay on SK-MEL-5 melanoma was 95.3%; with UACC-62 melanoma it was 99.8%; in the assay with LOX IMVI melanoma, 86.5%; in the assay on SK-MEL-28 melanoma, 102%; in the assay with SK-MEL-2 melanoma, 101%; with EKVX NSCLC, 91.2%. The growth with SN12C renal is 91.3%; in the assay on UO-31 renal it was 70.8%; in the assay with TK-10 renal it was 101%; in the assay on ACHN renal, 84.1%; with CAKI-1 renal it was 84.7%; in the assay with A498 renal, 92.2%. Further, the growth in the assay on CCRF-CEM leukemia was 73.7%.
Regarding `O=C(O)C(/C=C/c1ccco1)=N\Nc1nc(-c2ccc(Cl)cc2)cs1`, the growth with HCT-15 colon is 36.3%; in the assay on HT29 colon it was 86.4%; in the assay with SNB-75 CNS, 57.4%; with SNB-19 CNS it was 42.5%; with U251 CNS, 30.7%; with PC-3 prostate it was 54.3%. Besides, the growth is 62.1% with SK-MEL-5 melanoma; 57.1% with UACC-62 melanoma; 46.7% in the assay on LOX IMVI melanoma; 70.4% with SK-MEL-28 melanoma; 11.5% in the assay with SK-MEL-2 melanoma; 67.1% in the assay with EKVX NSCLC. For the same compound, the growth with SN12C renal was 86.8%; in the assay with UO-31 renal, 38.8%; with TK-10 renal it was 77.6%; with ACHN renal it was 69%; with CAKI-1 renal, 63.9%; with A498 renal, 65.2%. Besides, the growth is 24% in the assay on CCRF-CEM leukemia and 40.9% in the assay on MOLT-4 leukemia.
Turning to `COc1cc(OC)cc(C2C3=C(COC3=O)Nc3cc(OC)ccc32)c1` (configuration not stated), the growth was 11.3% in the assay on HCT-15 colon; 0.152% (active) in the assay on HT29 colon; 40.7% in the assay on SNB-75 CNS; 36.2% in the assay with SNB-19 CNS; 16.2% in the assay with U251 CNS; 29.3% with PC-3 prostate. Further, the growth in the assay on SK-MEL-5 melanoma is -24.3% (active); in the assay with UACC-62 melanoma, 36%; in the assay with LOX IMVI melanoma it was 25.8%; with SK-MEL-28 melanoma it was 63.5%; with SK-MEL-2 melanoma it was 1.66% (active); in the assay on EKVX NSCLC, 53.7%. Moreover, the growth in the assay with SN12C renal was 25.2%; in the assay with UO-31 renal it was 46.8%; in the assay on TK-10 renal it was 65.7%; in the assay with ACHN renal, 28.1%; with CAKI-1 renal it was 36.7%; in the assay with A498 renal, 1.93% (active). Besides, the growth in the assay with CCRF-CEM leukemia is 19.9%; in the assay on MOLT-4 leukemia, 17.6%.
